From PubChem BioAssay AID1159580 (chemical genetic matrix, 2015)
Values joined by “and” are separate entries in the source; they are usually repeats but may differ in a detail not shown here. Identical values can stand only once. About 2,000 (36%) of roughly 5,500 compounds were called active. About 18% were inconclusive and are not listed. Cut-off read from the data, not from the text of the source: active = normalized growth mostly below about 0.91 (no sharp cut-off); inconclusive = no clear call, values can overlap the other calls; inactive = mostly above about 0.92. The list shows a part of the results.

Assay: chemical genetic growth profiling, strain panel (AID 1159580);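 note: tested at 20 µM; growth read once vehicle control cultures reached saturation at 30 °C; 1 = growth at the plate median or of vehicle wells; lower values mean less growth of the strain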
Details: S. cerevisiae deletion strains, growth OD

Measured: normalized growth

C=C1C[C@]23C[C@@]1(O)CC[C@H]2[C@@]12C=C[C@H](O)[C@@](C)(C(=O)O1)[C@H]2[C@@H]3C(=O)O
inactive: locus YAL013W, strain DEP1, stronger effect = lower value 0.998 | locus YAL021C, strain ccr4, stronger effect = lower value 0.976 | locus YAL026C, strain drs2, stronger effect = lower value 1.04 | locus YAL030W, strain snc1, stronger effect = lower value 1.03 | locus YBL061C, strain skt5, stronger effect = lower value 1.02 | locus YBR009C, strain hhf1, stronger effect = lower value 1.02 | locus YBR021W, strain FUR4, stronger effect = lower value 1.01 | locus YBR023C, strain chs3, stronger effect = lower value 1.02 | locus YBR171W, strain sec66, stronger effect = lower value 1.03 | locus YBR229C, strain ROT2, stronger effect = lower value 0.956 | locus YBR231C, strain swc5, stronger effect = lower value 1.03 | locus YBR279W, strain paf1, stronger effect = lower value 1.02 | locus YCL011C, strain gbp2, stronger effect = lower value 1.03 | locus YCL016C, strain dcc1, stronger effect = lower value 0.997 | locus YCL029C, strain bik1, stronger effect = lower value 0.984 | locus YCL069W, strain vba3, stronger effect = lower value 1.03 | locus YCR088W, strain abp1, stronger effect = lower value 1.02 | locus YDL005C, strain med2, stronger effect = lower value 1.03 | locus YDL035C, strain GPR1, stronger effect = lower value 0.982 | locus YDL040C, strain nat1, stronger effect = lower value 1.03 | locus YDL074C, strain BRE1, stronger effect = lower value 1.02 | locus YDL101C, strain DUN1, stronger effect = lower value 0.999 | locus YDL134C, strain PPH21, stronger effect = lower value 1.03 | locus YDL185W, strain tfp1, stronger effect = lower value 0.978 | locus YDL192W, strain arf1, stronger effect = lower value 0.986 | locus YDR001C, strain nth1, stronger effect = lower value 1.03 | locus YDR069C, strain doa4, stronger effect = lower value 1.03 | locus YDR101C, strain arx1, stronger effect = lower value 0.967 | locus YDR137W, strain rgp1, stronger effect = lower value 1.03 | locus YDR150W, strain NUM1, stronger effect = lower value 0.996 | locus YDR159W, strain sac3, stronger effect = lower value 1.04 | locus YDR162C, strain NBP2, stronger effect = lower value 0.976 | locus YDR195W, strain ref2 1 | locus YDR297W, strain sur2, stronger effect = lower value 1.02 | locus YDR318W, strain mcm21, stronger effect = lower value 0.984 | locus YDR334W, strain swr1, stronger effect = lower value 1.02 | locus YDR335W, strain msn5, stronger effect = lower value 1.02 | locus YDR388W, stronger effect = lower value 0.998 | locus YDR392W, strain spt3, stronger effect = lower value 0.885 | locus YDR502C, strain sam2, stronger effect = lower value 1.03 | locus YEL003W, strain gim4, stronger effect = lower value 1.02 | locus YEL037C, strain rad23, stronger effect = lower value 1.02 | locus YEL061C, strain CIN8 (second series), stronger effect = lower value 1.02 | locus YEL061C, strain CIN8, stronger effect = lower value 1 | locus YER015W, strain faa2, stronger effect = lower value 1.02 | locus YER016W, strain bim1, stronger effect = lower value 1.03 | locus YER110C, stronger effect = lower value 0.98 | locus YER111C, strain swi4, stronger effect = lower value 1 | locus YER155C, strain BEM2 (second series), stronger effect = lower value 1 | locus YER155C, strain BEM2, stronger effect = lower value 0.991 | locus YER167W, strain BCK2, stronger effect = lower value 0.989 | locus YFR010W, strain ubp6, stronger effect = lower value 1.03 | locus YGL078C, strain dbp3, stronger effect = lower value 1.02 | locus YGL086W, strain mad1, stronger effect = lower value 1.01 | locus YGL167C, strain pmr1, stronger effect = lower value 1.03 | locus YGL173C, strain kem1, stronger effect = lower value 1.05 | locus YGL227W, strain vid30, stronger effect = lower value 1.02 | locus YGL240W, strain doc1, stronger effect = lower value 1.02 | locus YGL248W, strain PDE1, stronger effect = lower value 1.01 | locus YGL253W, strain hxk2, stronger effect = lower value 1.05 | locus YGR135W, strain pre9, stronger effect = lower value 1.07 | locus YGR252W, strain gcn5, stronger effect = lower value 1.05 | locus YHR013C, strain ard1, stronger effect = lower value 1.02 | locus YHR027C, strain rpn1, stronger effect = lower value 1.03 | locus YHR030C, strain SLT2, stronger effect = lower value 0.996 and 1 | locus YHR079C, strain IRE1 (second series), stronger effect = lower value 0.998 | locus YHR079C, strain IRE1, stronger effect = lower value 0.998 | locus YHR094C, strain hxt1, stronger effect = lower value 0.991 | locus YHR129C, strain ARP1, stronger effect = lower value 0.998 | locus YHR142W, strain chs7, stronger effect = lower value 1.04 | locus YHR200W, strain rpn10, stronger effect = lower value 1.01 | locus YIL066C, strain RNR3, stronger effect = lower value 0.98 | locus YIL073C, strain SPO22, stronger effect = lower value 1.07 | locus YIL125W, strain kgd1, stronger effect = lower value 1 | locus YIR030C, strain dcg1, stronger effect = lower value 0.994 | locus YJL092W, strain hpr5, stronger effect = lower value 1.02 | locus YJL095W, strain BCK1 (second series), stronger effect = lower value 1.02 | locus YJL095W, strain BCK1, stronger effect = lower value 1.06 and 1.01 | locus YJL115W, strain asf1, stronger effect = lower value 1.02 | locus YJL129C, strain trk1, stronger effect = lower value 1.04 | locus YJL134W, strain LCB3, stronger effect = lower value 0.99 | locus YJL154C, strain vps35, stronger effect = lower value 1.03 | locus YJL164C, strain tpk1, stronger effect = lower value 1.01 | locus YJL166W, strain qcr8, stronger effect = lower value 1.03 | locus YJL168C, strain set2, stronger effect = lower value 1.01 | locus YJL187C, strain SWE1 (second series), stronger effect = lower value 1.01 | locus YJL187C, strain SWE1, stronger effect = lower value 1.03 | locus YJR043C, strain POL32, stronger effect = lower value 0.96 | locus YJR066W, strain TOR1, stronger effect = lower value 0.962 | locus YKL009W, strain mrt4, stronger effect = lower value 1.03 | locus YKL068W, stronger effect = lower value 1 | locus YKL085W, strain MDH1 (second series), stronger effect = lower value 0.99 | locus YKL085W, strain MDH1, stronger effect = lower value 0.99 | locus YKL160W, strain elf1, stronger effect = lower value 0.998 | locus YKR001C, strain vps1, stronger effect = lower value 1.01 | locus YKR026C, strain gcn3, stronger effect = lower value 1.02 | locus YKR091W, strain srl3, stronger effect = lower value 1.03 | locus YLL001W, strain dnm1, stronger effect = lower value 0.986 | locus YLL026W, stronger effect = lower value 1.02 | locus YLL041C, strain sdh2, stronger effect = lower value 1.02 | locus YLR027C, strain aat2, stronger effect = lower value 1.03 | locus YLR039C, strain RIC1, stronger effect = lower value 0.989 | locus YLR058C, strain SHM2, stronger effect = lower value 0.98 | locus YLR102C, strain apc9, stronger effect = lower value 0.995 | locus YLR113W, strain HOG1, stronger effect = lower value 0.998 | locus YLR221C, strain rsa3, stronger effect = lower value 1.04 | locus YLR258W, strain gsy2, stronger effect = lower value 1.02 | locus YLR262C, strain YPT6 (second series), stronger effect = lower value 1.03 | locus YLR268W, strain sec22, stronger effect = lower value 0.97 | locus YLR320W, strain mms22, stronger effect = lower value 1.05 | locus YLR342W, strain FKS1, stronger effect = lower value 1.03 | locus YLR357W, strain rsc2, stronger effect = lower value 0.994 | locus YLR370C, strain arc18, stronger effect = lower value 1.02 | locus YLR371W, strain rom2, stronger effect = lower value 0.992 | locus YLR384C, strain iki3, stronger effect = lower value 1.04 | locus YLR418C, strain cdc73, stronger effect = lower value 1.09 | locus YML016C, strain PPZ1, stronger effect = lower value 0.984 | locus YML032C, strain rad52, stronger effect = lower value 0.984 | locus YML120C, strain ndi1, stronger effect = lower value 1.01 | locus YML124C, strain tub3, stronger effect = lower value 0.984 | locus YMR058W, strain fet3, stronger effect = lower value 1.03 | locus YMR078C, strain ctf18, stronger effect = lower value 0.999 | locus YMR125W, strain sto1, stronger effect = lower value 1.01 | locus YMR129W, stronger effect = lower value 1.02 | locus YMR205C, strain PFK2, stronger effect = lower value 1.02 | locus YMR223W, strain ubp8, stronger effect = lower value 1.01 | locus YMR231W, strain pep5, stronger effect = lower value 1.01 | locus YMR263W, strain SAP30, stronger effect = lower value 0.994 | locus YMR307W, strain GAS1, stronger effect = lower value 0.969 | locus YNL067W, strain RPL9B, stronger effect = lower value 1 | locus YNL071W, strain lat1, stronger effect = lower value 1.02 | locus YNL128W, strain TEP1, stronger effect = lower value 0.976 | locus YNL153C, strain GIM3, stronger effect = lower value 1.02 | locus YNL183C, strain NPR1, stronger effect = lower value 0.958 | locus YNL209W, strain ssb2, stronger effect = lower value 1.03 | locus YNL233W, strain BNI4, stronger effect = lower value 1.04 | locus YNL248C, strain rpa49, stronger effect = lower value 1.05 | locus YNL250W, strain rad50, stronger effect = lower value 0.998 | locus YNL271C, strain bni1, stronger effect = lower value 0.982 | locus YNL298W, strain CLA4, stronger effect = lower value 0.987 | locus YNL307C, strain MCK1, stronger effect = lower value 1.01 | locus YNL322C, strain KRE1 (second series), stronger effect = lower value 1 | locus YNR049C, strain mso1, stronger effect = lower value 1.02 | locus YNR052C, strain pop2, stronger effect = lower value 1.03 | locus YOL006C, strain TOP1, stronger effect = lower value 0.967 | locus YOL012C, strain htz1 1.07 | locus YOL147C, strain pex11, stronger effect = lower value 0.99 | locus YOR001W, strain rrp6, stronger effect = lower value 1.04 | locus YOR061W, strain CKA2, stronger effect = lower value 0.962 | locus YOR069W, strain VPS5, stronger effect = lower value 0.996 | locus YOR070C, strain gyp1, stronger effect = lower value 1.01 | locus YOR080W, strain dia2, stronger effect = lower value 1 | locus YOR083W, strain WHI5, stronger effect = lower value 0.997 | locus YOR106W, strain vam3, stronger effect = lower value 0.982 | locus YOR136W, strain idh2, stronger effect = lower value 0.989 | locus YOR144C, strain elg1, stronger effect = lower value 0.991 | locus YOR184W, strain ser1, stronger effect = lower value 0.954 | locus YOR231W, strain MKK1, stronger effect = lower value 0.98 | locus YOR265W, strain rbl2, stronger effect = lower value 1.02 | locus YOR270C, strain vph1, stronger effect = lower value 1.11 | locus YOR290C, strain snf2, stronger effect = lower value 0.985 | locus YOR316C, strain cot1, stronger effect = lower value 0.984 | locus YPL051W, strain arl3, stronger effect = lower value 0.992 | locus YPL078C, strain atp4, stronger effect = lower value 0.995 | locus YPL106C, strain sse1, stronger effect = lower value 0.993 | locus YPL240C, strain hsp82, stronger effect = lower value 1.01 | locus YPL241C, strain CIN2, stronger effect = lower value 0.997 | locus YPL256C, strain CLN2, stronger effect = lower value 0.992 | locus YPR119W, strain clb2, stronger effect = lower value 1.01 | locus YPR141C, strain kar3, stronger effect = lower value 0.981 | locus YPR163C, strain tif3, stronger effect = lower value 0.989 | locus YPR167C, strain met16, stronger effect = lower value 1.01 | strain wtn01, stronger effect = lower value 0.974
